Bioassay records from PubChem.
NS1 function inh: blocks influenza NS1 protein function; Potency, µM (highest dose often 46.1 µM); 0.4% of 270,000 active; note: actives are rising curves; nearly all actives have a fitted effect of over 50% in size
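OD600 was taken as the measure of yeast growth restored by compound in an NS1-expressing S. cerevisiae strain. Cells had been washed out of glucose medium and diluted 1:100 into galactose -URA medium, pH 6.0.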
SARS PLP yeast: inhibitors of SARS-CoV papain-like protease in yeast. S. cerevisiae expressing SARS-CoV PLpro, growth rescue. Potency, µM (titrated, usually from 32.9 µM), most hits filed as activators. 0.19% of 330,000 active. AID 485353; note: nearly all actives have a fitted effect of over 55% in size
Shiga toxin inh: inhibitors of Shiga toxin in Vero cells; 9.2% of 290,000 active; inhibition, % at 38.7 µM; Vero cells, Shiga toxin protein synthesis inhibition reporter; in the data active = inhibition mostly above about 28%, no sharp cut-off; inactive = mostly below about 43%
Cycloheximide cs: affects cycloheximide protein synthesis inhibition readout, counter-screen; cell reporter, cycloheximide protein synthesis inhibition counterscreen; max response, %; 12% of 300,000 active; in the data active = max response mostly above about 13%, no sharp cut-off; inactive = mostly below about 14%; note: read at 38.3 µM for the half of the compounds with a filed dose
Large screens that a line does not name were inactive. A selection: hits, their analogues and other compounds. The true share with any hit is near 12%. Unless noted, calls come from the whole dose curve.

Clc1ccc(OCCCN2CCCCC2)c(Br)c1	Shiga toxin inh 12, Cycloheximide cs 71
COc1ccc(CCNC(=O)c2nonc2N)cc1	Shiga toxin inh 45.5, Cycloheximide cs 21.5
CCOC(=O)c1sc(NC(=O)c2ccc(Cl)s2)cc1C	Shiga toxin inh 56, Cycloheximide cs 39
Cc1cccc(N=C/C(C(=O)C(F)(F)F)=C(\O)c2ccco2)c1	none
O=C(/C=C/c1ccco1)Nc1ccc(-c2nc3ccccc3[nH]2)cc1	none
COc1ccc(/C=C/C(=O)Nc2cc(=O)n(C)c(=O)n2C)cc1	Cycloheximide cs 31
CCOC(=O)c1c(C)[nH]c(N=Nc2ccccc2C)c1C	Shiga toxin inh 81, Cycloheximide cs 38
O=C(NC1CCSc2ccccc21)c1cccc([N+](=O)[O-])c1 (stereo unspecified)	Shiga toxin inh 48
Cc1ccnc(NC(=O)c2cccs2)c1	Cycloheximide cs 38
O=C(O)c1c(-c2ccccc2)oc2ccc(O)cc12	none
COc1ccc(OC)c(C2=Nn3c(nnc3-c3ccccc3C)SC2)c1	none (no result: NS1 function inh, SARS PLP yeast)
CN(C)c1ccnc(NCc2ccccc2)c1C#N	Shiga toxin inh 55, Cycloheximide cs 30
CC(c1ccccc1)N1C(=O)NC(NC(=O)C(C)(C)C)(C(F)(F)F)C1=O (stereo unspecified)	none
CCCC(c1nnnn1CCc1ccccc1)N1CCC(C(N)=O)CC1 (stereo unspecified)	none
COc1cccc(NC(=O)N2CCCCCC2)c1	Shiga toxin inh 46, Cycloheximide cs 74
CC(=O)CCc1c(C)[nH]c2ccccc2c1=O	none
COc1cccc(NC2SC(=O)N(c3ccccc3)C2=O)c1 (stereo unspecified)	Shiga toxin inh 61, Cycloheximide cs 43
O=S(=O)(/C=C/c1ccccc1)NCc1ccccc1Cl	none
NS(=O)(=O)c1ccc(CCNC(=O)/C=C/c2ccc([N+](=O)[O-])cc2)cc1	none (no result: NS1 function inh)
O=C(Nc1nc2nccc(-c3ccccc3)n2n1)c1ccccc1	Cycloheximide cs 22.0
COc1ccc(/C=N/N=C(\N)c2nonc2N)cc1OC	Shiga toxin inh 108, Cycloheximide cs 31 (no result: NS1 function inh)
CCOc1cc(CNc2ccc3c(c2)OCCO3)cc(Br)c1OC	none
COc1ccc(C(=O)N2CCOCC2)cc1S(=O)(=O)N1CCCc2ccccc21	none (no result: NS1 function inh)
Cc1ccc([N+](=O)[O-])c(OCCN2CCNCC2)c1	none
O=C(NN=C1CCCC1)c1ccn[nH]1	Shiga toxin inh 104, Cycloheximide cs 56
O=C(CSc1ncn(-c2ccccc2)n1)c1cccs1	Shiga toxin inh 88, Cycloheximide cs 64
COc1cccc(C2=CC(c3ccc(OC)c(OC)c3OC)n3nnnc3N2)c1 (stereo unspecified)	Shiga toxin inh 91.6, Cycloheximide cs 34.7
CCOC(=O)c1sc(=S)sc1SCc1cccc(C(F)(F)F)c1	none
CC(C)(C)C1CCC(=NNC(=O)c2ccco2)CC1 (stereo unspecified)	Shiga toxin inh 175, Cycloheximide cs 70
OCC[C@H]1C[C@H](O)[C@@H](O)[C@@]2(CCc3ccccc3O2)O1	none (no result: NS1 function inh, Shiga toxin inh, Cycloheximide cs)
COc1ccc(-n2nc(C(=O)NCC(=O)N3CCN(c4ccc(F)cc4)CC3)c3ccccc3c2=O)c(OC)c1	Cycloheximide cs 16
CCC(=O)Nc1ccc(NC(=O)CSc2nnnn2-c2ccc3c(c2)OCCO3)cc1	none (no result: NS1 function inh)
Clc1ccc(OCc2nc(-c3ccncc3)no2)cc1	Cycloheximide cs 31
COc1ccc(/C(C)=N/NC(=O)CNC(=O)c2cccnc2)c(OC)c1	none
O=C(Nc1ccc(C(=O)N2CCCCC2)cc1)c1cccs1	Shiga toxin inh 68, Cycloheximide cs 19
Cn1nnnc1SCC(=O)NC1CCCc2ccccc21 (stereo unspecified)	none (no result: NS1 function inh)
COc1ccccc1CNC(=O)c1ccc(Br)o1	none
CCC(=O)NC(=S)Nc1ccc(-c2nc3ccc(C)cc3s2)cc1	Shiga toxin inh 91, Cycloheximide cs 40
O=C(CSc1nc2ccccc2[nH]1)c1ccc2c(c1)OCO2	Shiga toxin inh 91, Cycloheximide cs 57
O=C1CC(CC(=O)N/N=C/c2ccccc2[N+](=O)[O-])=NN1	NS1 function inh 6.3µM
COC(=O)C1=C(C)N(C)C(C)=C(C(=O)OC)C1c1ccsc1	none
CCC(CO)Oc1cc(NCc2ccc(C(F)(F)F)cc2)c2ncn(C(C)C)c2c1 (stereo unspecified)	none (no result: NS1 function inh, Shiga toxin inh, Cycloheximide cs)
O=C(NC1CCN(Cc2ccccc2)CC1)c1ccc(Cn2c(=S)[nH]c3ccc(N4CCOCC4)cc3c2=O)cc1	Shiga toxin inh 54.8, Cycloheximide cs 32.3 (no result: NS1 function inh)
Cc1onc(-c2ccccc2Cl)c1C(=O)NNC(=O)c1cccc(F)c1	none
CC1=C(C(=O)OC2CCCCC2)C(c2ccc(C)o2)C2=C(CC(C)(C)CC2=O)N1 (stereo unspecified)	none
Cc1cccc(-c2ncc(CN3CCN(CC(C)C)C(CCO)C3)cn2)c1 (stereo unspecified)	Shiga toxin inh 41
CC1(C)CC(=O)c2cnc(N3CCc4ccccc43)nc2C1	Shiga toxin inh 88.2, Cycloheximide cs 50.6
Cc1cccc(NC(=O)CC(C)(C)C)c1	none
COC(=O)[C@]1(Cc2ccccc2)N[C@H](CN(C)C(=O)c2ccc(C)cc2)[C@@H]2C(=O)N(C)C(=O)[C@@H]21	none (no result: NS1 function inh, Shiga toxin inh, Cycloheximide cs)
Cc1nsc(N)c1C(=O)O	none
Cc1ccc2nc3c(cc2c1)CC1(C(=O)N(C)C(=O)N(C)C1=O)C1CCCCN31 (stereo unspecified)	Shiga toxin inh 69, Cycloheximide cs 19
Cc1c(CC(=O)NCC(C)C)c(=O)oc2cc3c(cc12)CCC(C)(C)O3	Shiga toxin inh 41, Cycloheximide cs 23
O=C(c1cc(S(=O)(=O)N2CCOCC2)ccc1F)N1CCc2ccccc21	none (no result: NS1 function inh, Shiga toxin inh, Cycloheximide cs)
Fc1ccccc1CSc1nnc(-c2cccs2)o1	Shiga toxin inh 88, Cycloheximide cs 44
COc1ccccc1NC(=O)c1cccc(NC(=O)c2ccco2)c1	none
CC(C)C(=O)Nc1ccc(NC(=O)c2cc3ccccc3o2)cc1	Shiga toxin inh 62, Cycloheximide cs 19
O=C(CSCc1ccc(F)cc1)N1CCOCC1	Shiga toxin inh 81.5, Cycloheximide cs 58.3
CC(=O)c1c(C)nc(-c2ccc(Cl)cc2)nc1NC(=O)C(C)C	none
Cc1noc(C)c1-c1ccc2ncnc(NCc3cccc(C(F)(F)F)c3)c2c1	none (no result: NS1 function inh, SARS PLP yeast)
CCOC(=O)C1CCCN(C(=O)c2cc(S(=O)(=O)N(C)C)ccc2N2CCCC2)C1 (stereo unspecified)	none (no result: NS1 function inh, Shiga toxin inh, Cycloheximide cs)
CC(C)C(=O)Nc1nnc(CCc2ccccc2)s1	Cycloheximide cs 19
Cc1cc2c(cc1C)C(c1ccsc1)CC(=O)N2 (stereo unspecified)	none (no result: NS1 function inh)
COc1ccc(-c2csc(NC(=S)NC(=O)/C=C/c3ccc(C(C)C)cc3)n2)cc1OC	Cycloheximide cs 23
CC(=O)Nc1cccc(OCCCNS(=O)(=O)c2ccc(F)cc2)c1	none
Cc1c(CC(=O)N[C@@H](C)C(=O)O)c(=O)oc2cc3c(cc12)CCC(C)(C)O3	none
Cc1c(Cl)cnc(NC(=O)COC(=O)c2ccc3ncsc3c2)c1Cl	Shiga toxin inh 60, Cycloheximide cs 34
COc1ccc(/C=C/C(=O)Oc2cc(C)[nH]c(=O)c2[N+](=O)[O-])cc1OC	Shiga toxin inh 164.1, Cycloheximide cs 59.1 (no result: NS1 function inh)
C[C@H]1CCCC2(CC[N+](C)(CCC[N+](C)(C)C)CC2)C1 (stereo partly specified)	none (no result: SARS PLP yeast, Shiga toxin inh, Cycloheximide cs)
O=C(OCC1COc2ccccc2O1)c1ccccc1F (stereo unspecified)	Cycloheximide cs 19
